# According to PubChem BioAssay (Tox21):
# Inconclusive results are not listed. Activity calls are given as the source filed them. Calls follow the shape of the full dose curve.
# Assay: qHTS assay to identify small molecule agonists of the progesterone receptor (PR) signaling pathway - cell viability counter screen (AID 1346799); also: nearly all actives have a fitted effect of over 45% in size
# Conditions: PR-UAS-bla HEK293T viability, CellTiter-Glo luminescence, 16 h; series mostly up to 92.4 µM; activity change, negative = cytotoxicity: at the top concentration
# Source text: National Center for Advancing Translational Sciences [NCATS]
# NIH Chemical Genomics Center [NCGC]
# U.S. Environmental Protection Agency [EPA]
# National Institutes of Environmental Health Sciences [NIEHS]
# National Toxicology Program [NTP]
# U.S. Food and Drug Administration [FDA]
# Progesterone receptor (PR), a nuclear hormone receptor, plays an important role in development, metabolic homeostasis and reproduction. It is activated by the steroid hormone progesterone. Endocrine disrupting chemicals (EDCs) and their interactions with steroid hormone receptors like PR causes disruption of normal endocrine function. To identify the compounds that stimulate PR signaling, a PR-UAS-bla GripTite cell line i.e. PR-UAS-bla HEK293T (Invitrogen, Carlsbad, CA, USA) containing a beta-lactamase reporter gene under the control of an UAS response element was used to screen Tox21 10K compound library. The cytotoxicity of the Tox21 compound library against the PR-bla cell line was tested in parallel by measuring the cell viability using CellTiter-Glo assay in the same wells.
# Tox21 Assay Protocol Summary:
# PR-UAS-bla HEK293T cells were dispensed at 3,000 cells/5 uL of assay medium containing 2% charcoal stripped FBS per well into black wall/clear-bottom 1536-well plates using a Multidrop Combi (ThermoFisher Scientific, Waltham, MA) dispenser. After the assay plates were incubated at a 37C and 5% CO2 for 6 hr, 23 nL of compounds dissolved in DMSO, positive controls or DMSO only was transferred to the assay plate by a Pintool station (Kalypsys, San Diego, CA). The plates were incubated at 37C and 5% CO2 for 16 hr. Then 1 uL of LiveBLAzer B/G FRET substrate was added using a Flying Reagent Dispenser (FRD, Aurora Discovery, San Diego, CA), the plates were incubated at room temperature for 2 hours, and fluorescence intensity was measured by an Envision plate reader (PerkinElmer, Shelton, CT). For cell viability readout that measures cytotoxicity, 4 uL/well of CellTiter-Glo reagent was added into the assay plates using a FRD. After 30 min incubation at room temperature, the luminescence intensity in the plates was measured using a ViewLux (PerkinElmer) plate reader.
# % is scaled to controls: 0 for no effect and ±100 for the full control effect; potency is read from the fitted curve at half-maximal effect.
SMILES,"activity change, negative = cytotoxicity",Potency
N#CC1(N=NC2(C#N)CCCCC2)CCCCC1,-17.9% (inactive),–
CCCCCCCCn1sccc1=O,–,43.4 µM (active)
OCCCl,-2.3% (inactive),–
CC1(C)[C@H](C(=O)O[C@H](C#N)c2cccc(Oc3ccccc3)c2)[C@@H]1C=C(Br)Br,23.4% (inactive),–
CCOP(=O)(O)C(N)=O,-2.43% (inactive),–
c1ccc2c(c1)sc1ccccc12,–,inactive
CCCCNC(=O)OCC#CI,–,inactive
CCCC[N+]1(C)[C@@H]2CC(OC(=O)[C@H](CO)c3ccccc3)C[C@H]1[C@@H]1O[C@@H]12 (stereo not given in full),11% [at 42.5 µM] (inactive),–
CC(C)(C)NCC(O)c1ccccc1Cl (stereo not given),-6.06% [at 42.5 µM] (inactive),–
CC[N+]1(C)CCCC(OC(=O)C(O)(c2ccccc2)c2ccccc2)C1 (stereo not given),-6.7% [at 42.5 µM] (inactive),–
Cc1nc(N(C)C)nc(OC(=O)N(C)C)c1C,-1.44% (inactive),–
C1CCNCC1,-13.7% (inactive),–
C[C@H](N)[C@H](O)c1ccc(O)c(O)c1,-1.35% [at 42.5 µM] (inactive),–
CCC(C)Cl (stereo not given),22% (inactive),–
O=S(=O)(Cl)Cl,-0.237% (inactive),–
CC(C)c1ccc(NC(=O)N(C)C)cc1,-8.82% (inactive),–
CCOP(=O)(SC(C)CC)N1CCSC1=O (stereo not given),-12.4% (inactive),–
N#CC(C#N)=Cc1ccc(O)c(O)c1,12.7% [at 42.5 µM] (inactive),–
O=C(CCl)CCl,–,inactive
FC(Cl)(Cl)C(F)(Cl)Cl,6.64% (inactive),–

SMILES,"activity change, negative = cytotoxicity",Potency
CCCCCCCCP(=O)(O)O,–,27.3 µM (active)
CCCCC1C(=O)NC(=O)N(C2CCCCC2)C1=O (stereo not given),-2.21% [at 42.5 µM] (inactive),–
O=[N+]([O-])O[C@H]1CO[C@H]2[C@@H]1OC[C@H]2O[N+](=O)[O-],0.0315% [at 42.5 µM] (inactive),–
Nc1cc(Cl)cc(C(=O)O)c1Cl,–,inactive
CC(Cl)C(=O)O (stereo not given),0.836% (inactive),–
C=CCc1ccc(OC(=O)Cc2ccccc2)c(OC)c1,-0.939% (inactive),–
N#CC(C#N)=C(C#N)C#N,8.12% (inactive),–
CCN(C(C)=O)c1cccc(-c2ccnc3c(C#N)cnn23)c1,-2.15% [at 42.5 µM] (inactive),–
SCc1ccccc1,1.95% (inactive),–
O=C(O)c1cc(Cl)ccc1Cl,-4.79% (inactive),–
Nc1ccccc1C(=O)OCC(O)CO (stereo not given),-4.11% [at 42.5 µM] (inactive),–
CC(C)OC(=O)Cc1ccccc1,1.59% (inactive),–
CN(C)C(=O)Nc1cccc(OC(=O)NC(C)(C)C)c1,-13.1% (inactive),–
CCOC(=O)c1cncn1C(C)c1ccccc1 (stereo not given),-0.726% [at 42.5 µM] (inactive),–
O=C(N/N=C/c1ccc([N+](=O)[O-])o1)c1cc([N+](=O)[O-])cc([N+](=O)[O-])c1O,-1.04% [at 42.5 µM] (inactive),–
CCCCOC(=O)CCC(=O)OCCCC,21.6% (inactive),–
CC(C)C1(C)N=C(c2ncccc2C(=O)O)NC1=O (stereo not given),3.6% (inactive),–
Clc1ccc(Cl)c(Cl)c1,–,inactive
CC(Cc1ccccc1)NCc1ccccc1Cl (stereo not given),-9.78% [at 42.5 µM] (inactive),–
CC(Oc1cccc(Cl)c1)C(=O)O (stereo not given),-2.03% (inactive),–
